Drawing on PubChem BioAssay AID1259309 (ICCB-Longwood Screening Facility, Harvard Medical School, 2017), this text covers growth inhibition for 28 compounds.

The campaign covered roughly 330,000 compounds. About 1,800 (0.55%) were called active. Only a selection was taken, and actives are over-represented in it overall. Unmarked numbers belong to inactive results. No stated cut-off is given here; in the data, active means growth inhibition above about 68%; inactive means the rest.

The assay in a line: growth inhibition of ugtP-null S. aureus, primary screen, RN4220 ugtP deletion, OD600 (AID 1259309).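 Further: plate controls were untreated wells for no effect and antibiotic for full effect.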 The settings on record: 16 h, hits give high values.
For the compound `CC(=O)c1cccc(NC(=O)C2COc3ccccc3O2)c1` (stereo not drawn), the growth inhibition was 8.46%.
For `COc1ccc(C(=O)/C=C/c2cccnc2)c(OC)c1`, the growth inhibition is 5.58%.
The same measure for `CC(=NNc1ccc(C(F)(F)F)cn1)c1ccncc1`: 1.19%; for `O=C(/C=C/c1ccco1)NC(=S)N1CCCCC1`: 7.55%.
The same measure for `CCC1=C2CCC3C(=O)N(C)C(=O)C3C2[C@@]2(Cc3ccccc3)C(=NCCOC)OC(=O)N2C1=O` (stereo partly drawn): -1.76%; for `COc1ccc(C=CC2=CCN(Cc3ccc(OC)cc3)CC2)cc1`: 1.66%.
With `CC(C)CNC(=S)NC(=O)c1ccc(Cl)cc1` the figure was 91.1% (active).
Consider `CCc1nc(C)ccc1OCC(=O)N(CC)CC`, for which the growth inhibition is 2.97%.
With `CCn1c(/C=C/c2ccc([N+](=O)[O-])o2)nc2ccccc2c1=O` the figure was 11.7%; with `CC1(C)SC2C(NC(=O)COc3ccccc3)C(=O)N2C1C(=O)O` (stereo not drawn), 101% (active).
Turning to `Cn1c2ccccc2c2nnc(NN=Cc3ccc(O)cc3)nc21`, the growth inhibition is 3.8%.
With `CCC(=O)N(C)CCc1cc2c(c(OC)c1C=NNC(=O)c1ccccc1O)OCO2` the figure was 9.87%; with `Cc1ccnc2nc(C(=O)Nc3nnc(-c4ccccc4)o3)nn12`, 12.9%.
The same measure for `COc1cc(C(=O)NN=Cc2cc([N+](=O)[O-])cs2)cc(OC)c1OC`: 2.4%; for `COc1cccc(C=NNC(=O)c2cc(-c3cccn3C)n[nH]2)c1`: -20.1%; for `O=C(NC(Nc1nc2ccc([N+](=O)[O-])cc2s1)(C(F)(F)F)C(F)(F)F)c1ccccc1`: 100% (active).
Take `COc1cccc(C2CC=C(C(=O)O)C(c3ccc(F)cc3)N2S(=O)(=O)c2ccc(C)cc2)c1` (stereo not drawn): the growth inhibition is 24.5%.
The same measure for `CNC(=O)CCCCC(=O)NN=Cc1ccc(Cl)cc1Cl`: -1.21%.
The same measure for `COc1ccc(C(=O)NC(=S)Nc2ccccc2N2CCN(S(C)(=O)=O)CC2)cc1OC`: -0.518%; for `COc1ccc(C2=NN(c3nc4ccccc4s3)C(=O)C2)cc1`: 99% (active); for `O=C(NN=Cc1ccc(F)cc1)c1ccc(F)cc1`: 3.85%.
For the compound `N#Cc1ccc(CSc2ncccn2)cc1`, the growth inhibition was 7.1%.
The same measure for `COc1ccc(NC(=O)ON=Cc2ccc(Br)cc2)cc1`: 4.87%; for `CC(Cc1ccccc1)=NNC(=O)CNC(=O)Cc1ccccc1`: 2.62%.
With `O=S1(=O)C[C@@H]2N=C(NN=Cc3ccccc3)S[C@@H]2C1` the figure was -0.808%; with `CCCCCN1CC(O)=C(c2ccccc2)C1=N`, 2.59%.
The same measure for `CCC1C/C(=C/c2cccs2)C(=O)/C(=C/c2cccs2)C1` (stereo not drawn): 94.7% (active); for `COc1ccc(S(=O)(=O)N2CCN(c3ncnc4c(-c5ccccc5)nsc34)CC2)cc1`: 5.08%.
